This passage reports growth results from PubChem BioAssay (NCI).

SMILES strings stand for the structures. This is part of a sample that, as a whole, favours compounds with a hit. Of some 83,000 tested, about 20% had one in any assay.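 Negative percent growth values reflect cell death: -40 means 40% of the cells present at the start died, and -100 means all died.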 A number with no mark means an inactive call. Active and inactive are the calls of the source. Rule for the calls: active = growth percent below 10; inactive = the rest.

Among the test systems are K-562 leukemia; MALME-3M melanoma; MDA-MB-231 breast; RXF 393 renal; SF-268 CNS; SF-295 CNS; SF-539 CNS; UACC-257 melanoma; M14 melanoma; HCT-15 colon.
Holding throughout (assay): NCI-60 one-dose screen, 48 h (100 = growth as untreated, 0 = no growth, -100 = all killed)
Holding throughout (conditions): 10 µM

As for `Cc1nc2c(c(=O)[nH]1)OCN(Cc1ccccc1)C2`, the growth in the assay on K-562 leukemia was 88%; with MALME-3M melanoma, 87%; in the assay on MDA-MB-231 breast it was 107%; with RXF 393 renal, 118%; with SF-268 CNS, 103%; in the assay on SF-295 CNS it was 107%. Besides, the growth in the assay on SF-539 CNS is 109%; in the assay on UACC-257 melanoma it was 97.8%; in the assay on M14 melanoma, 101%; in the assay with HCT-15 colon, 99.4%.

With `N=C(N)c1ccc(-c2ccc(-c3cccs3)s2)cc1`, the growth with K-562 leukemia is -56% (active); in the assay on MALME-3M melanoma it was -80.1% (active); in the assay with MDA-MB-231 breast it was 75.8%; in the assay with RXF 393 renal, 75.8%; in the assay on SF-268 CNS, 101%; in the assay on SF-295 CNS, 16.4%. The growth in the assay with SF-539 CNS was 89.5%; in the assay with UACC-257 melanoma, 34.6%; in the assay with M14 melanoma, 30.3%; with HCT-15 colon, 0.674% (active).

With `O=C1c2ccc3c4c(ccc(c24)C(=O)N1CCNCc1ccccc1)C(=O)N(CCNCc1ccccc1)C3=O`, the growth with K-562 leukemia is 1.04% (active); with MALME-3M melanoma it was -68.4% (active); in the assay on MDA-MB-231 breast it was 39.9%; in the assay with RXF 393 renal, 90.5%; in the assay with SF-268 CNS it was 7.12% (active); with SF-295 CNS, -28.2% (active). Further, the growth in the assay with SF-539 CNS is -54.2% (active); with UACC-257 melanoma it was 95.8%; in the assay with M14 melanoma, -62.3% (active); in the assay on HCT-15 colon, -25.9% (active).

For `Cc1cc2c(C)c3cc(C)c(N)cc3nc2cc1N`, the growth is 1.18% (active) in the assay on K-562 leukemia; -3.24% (active) in the assay on MALME-3M melanoma; 20.3% in the assay on MDA-MB-231 breast; 16.3% in the assay on RXF 393 renal; 15.2% in the assay on SF-268 CNS; 39.5% in the assay with SF-295 CNS. Further, the growth was 19.4% in the assay with SF-539 CNS, 18.9% with UACC-257 melanoma, 9.16% (active) in the assay on M14 melanoma and 24.8% in the assay on HCT-15 colon.

Take `Cc1ccc(NC(=O)Nc2cccnc2)cc1NC(=O)Nc1cccnc1`: the growth was 57.4% in the assay on K-562 leukemia; 102% in the assay with MALME-3M melanoma; 92.8% in the assay on MDA-MB-231 breast; 82.7% with RXF 393 renal; 96.8% in the assay on SF-268 CNS; 77.9% in the assay on SF-295 CNS. Further, the growth in the assay on SF-539 CNS is 87.5%; in the assay on UACC-257 melanoma it was 10.9%; in the assay on M14 melanoma it was 91.6%; with HCT-15 colon it was 84%.

On to `Nc1c(C(=O)Nc2ccccc2)sc2nc3c(cc12)C(O)CCC3` (stereo not given), for which the growth in the assay with K-562 leukemia was 11.1%; in the assay on MALME-3M melanoma, 87.4%; in the assay on MDA-MB-231 breast, 32.8%; in the assay with RXF 393 renal, -6.4% (active); in the assay with SF-268 CNS, 46.4%; in the assay on SF-295 CNS, 8.61% (active). Also, the growth in the assay on SF-539 CNS is -5.31% (active); in the assay on UACC-257 melanoma it was 71.1%; in the assay on M14 melanoma, 22.1%; in the assay on HCT-15 colon it was 23.5%.

Regarding `O=S(=O)(Nc1ccccn1)c1ccc(N=Nc2ccc(O)c3ncccc23)cc1`, the growth is 6.51% (active) in the assay with K-562 leukemia; -19.8% (active) in the assay on MALME-3M melanoma; -2.1% (active) in the assay with MDA-MB-231 breast; 27.1% in the assay on RXF 393 renal; 25% with SF-268 CNS; 6.2% (active) in the assay with SF-295 CNS. For the same compound, the growth in the assay with SF-539 CNS is 10.8%; in the assay on UACC-257 melanoma it was -23.5% (active); with M14 melanoma, 11.8%; in the assay on HCT-15 colon, 14.5%.

With `O=C1/C(=C/c2ccc([N+](=O)[O-])s2)Oc2ccccc21`, the growth was -14.5% (active) with K-562 leukemia; -60.9% (active) in the assay on MALME-3M melanoma; -70.3% (active) in the assay with MDA-MB-231 breast; -81.1% (active) in the assay on RXF 393 renal; -54.2% (active) in the assay on SF-268 CNS; -37.4% (active) with SF-295 CNS. The growth is -77% (active) in the assay on SF-539 CNS, -54.6% (active) in the assay with UACC-257 melanoma, -40.9% (active) in the assay on M14 melanoma and -15.5% (active) in the assay with HCT-15 colon.

On to `CSCCCNC(=O)c1ccc2c(c1)/C(=C/c1[nH]c(C)cc1C)C(=O)N2`, for which the growth in the assay with K-562 leukemia was 49.1%; in the assay with MALME-3M melanoma, -9.58% (active); in the assay on MDA-MB-231 breast it was 20.9%; in the assay with RXF 393 renal, -31% (active); in the assay on SF-268 CNS it was 31.6%; with SF-295 CNS, 29.2%. In addition, the growth is 13.2% in the assay with SF-539 CNS, 48.9% with UACC-257 melanoma, 8.79% (active) in the assay on M14 melanoma and 22.5% in the assay on HCT-15 colon.

For `COc1cc(Cl)cc(-c2nn(-c3cccc(NC(=O)Nc4ccc(Cl)c(Cl)c4)c3)cc2-c2ccncc2)c1`, the growth in the assay with K-562 leukemia is 10%; with MALME-3M melanoma, -19.8% (active); in the assay with MDA-MB-231 breast it was -21% (active); with RXF 393 renal, 4.46% (active); with SF-268 CNS it was 25.3%; with SF-295 CNS, -2.42% (active). Moreover, the growth in the assay with SF-539 CNS is 20.9%; in the assay on UACC-257 melanoma it was -11.5% (active); with M14 melanoma, 18.7%; in the assay on HCT-15 colon it was 13.9%.

For `COc1cccc(C(=O)Nc2ccc(CN3CCc4nc5cc(OC)c(OC)cc5cc43)cc2)c1`, the growth with K-562 leukemia is 24.5%; in the assay on MALME-3M melanoma it was 51.8%; in the assay with MDA-MB-231 breast it was 48%; in the assay on RXF 393 renal, 48.7%; in the assay on SF-268 CNS, 47%; in the assay with SF-295 CNS, 65.7%. The growth in the assay on SF-539 CNS is 66.5%; in the assay on UACC-257 melanoma, 35.9%; in the assay with M14 melanoma, 38.1%; in the assay with HCT-15 colon, 47.7%.

As to `c1ccc2c(-c3nc(N4CCOCC4)c4c5c(sc4n3)CCCCCC5)cccc2c1`, the growth with K-562 leukemia is 115%; in the assay on MALME-3M melanoma it was 97%; in the assay on MDA-MB-231 breast, 96.7%; in the assay on RXF 393 renal, 95.9%; in the assay with SF-268 CNS, 102%; with SF-295 CNS, 98.1%. Besides, the growth in the assay with SF-539 CNS was 98.9%; in the assay on UACC-257 melanoma, 110%; with M14 melanoma, 110%; in the assay on HCT-15 colon, 100%.

On to `Cc1ccc(CC#N)cc1C`, for which the growth with K-562 leukemia was 73.8%; in the assay on MALME-3M melanoma, 121%; in the assay with MDA-MB-231 breast, 97.2%; in the assay with RXF 393 renal it was 83.2%; in the assay with SF-268 CNS, 86.2%; in the assay with SF-295 CNS, 93%. The growth in the assay with SF-539 CNS is 87.5%; in the assay on UACC-257 melanoma it was 127%; with M14 melanoma, 96.9%; with HCT-15 colon it was 95.4%.

`O=C(Nc1cccc(-n2cc(-c3ccncc3)c(-c3cc(O)cc(Cl)c3)n2)c1)Nc1ccc(Cl)c(C(F)(F)F)c1`: the growth in the assay on K-562 leukemia was 5.24% (active); in the assay with MALME-3M melanoma, -24.9% (active); in the assay on MDA-MB-231 breast it was -47.3% (active); in the assay with RXF 393 renal, -49.5% (active); in the assay on SF-268 CNS it was 42.1%; in the assay with SF-295 CNS, 14.3%. Besides, the growth is 32.6% with SF-539 CNS, -40% (active) in the assay on UACC-257 melanoma, -16.8% (active) in the assay on M14 melanoma and 5.79% (active) in the assay with HCT-15 colon.
